Results published in PubChem BioAssay (NCI).
This is part of a sample that, as a whole, favours compounds with a hit. Of some 83,000 tested, about 20% had one in any assay.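 Plates (96-well) were seeded with cells, treated with compound at one concentration, and incubated for 48 hours before percent growth was determined.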 Values without a mark were called inactive. Active and inactive are the calls of the source. How the source made its calls: active means growth percent below 10; inactive means the rest. Where a SMILES comes first, the peptide text is derived from it. Bridges are numbered along the chain shown (N, C = ends). [ ]: non-standard residue; d: D form. The star is where a group is joined. ξ: configuration not given here. ξNMePhe(4-NMe2) = CNC(Cc1ccc(N(C)C)cc1)C(=O)O; Picolinoyl(3-OH) = O=C(c1ncccc1O)*; ξPip(4-oxo) = O=C1CCNC(C(=O)O)C1; Phg = N[CH](C(=O)O)c1ccccc1; Abu = CC[CH](N)C(=O)O

Assays:
Test in all cases: NCI-60 one-dose screen, 48 h (100 = growth as untreated, 0 = no growth, -100 = all killed)
Conditions in all cases: 10 µM
[1] = test system: NCI-H23 lung
[2] = test system: NCI-H226 lung
[3] = test system: NCI-H322M lung
[4] = test system: HOP-62 NSCLC
[5] = test system: NCI-H460 lung
[6] = test system: HOP-92 NSCLC
[7] = test system: NCI-H522 lung
[8] = test system: A549/ATCC NSCLC
[9] = test system: 786-0 renal
[10] = test system: COLO 205 colon

| Compound | growth [1] [%] | growth [2] [%] | growth [3] [%] | growth [4] [%] | growth [5] | growth [6] | growth [7] [%] | growth [8] [%] | growth [9] [%] | growth [10] [%] |
| --- | --- | --- | --- | --- | --- | --- | --- | --- | --- | --- |
| O=S(=O)(O)CC(O)CN1CCN(CCO)CC1 (stereo not drawn) | 94.2 | 108 | 112 | 110 | 114% | 86.2% | 89 | 98.8 | 105 | 106 |
| CC(=O)OCC1=CC2OC(=O)C3=COC(OC4OC(CO)C(O)C(O)C4O)C1C32 (stereo not drawn) | 72.4 | 105 | 104 | 108 | 120% | 89.3% | 93.5 | 138 | 98.9 | 114 |
| CCC1NC(=O)C(NC(=O)c2ncccc2O)C(C)OC(=O)C(c2ccccc2)NC(=O)C2CC(=O)CCN2C(=O)C(Cc2ccc(N(C)C)cc2)N(C)C(=O)C2CCCN2C1=O (stereo not drawn) (tested in a mixture with another compound) ({Picolinoyl(3-OH)}-T[Abu]P[ξNMePhe(4-NMe2)][ξPip(4-oxo)][Phg]; ester 1-C; configuration not given here) | 19.7 | 56.7 | 87.2 | 87.7 | 26.2% | 53.8% | 66 | 28.1 | 67.4 | 27 |
| O=[N+]([O-])c1ccc(CO)cc1 | 104 | 98.4 | 98.9 | 90.8 | 98.7% | 110% | 104 | – | 94.4 | 109 |
| O=C(Cc1ccc(OCc2ccccc2)cc1)NCc1ccc2c(c1)OCO2 | 78.3 | 99.6 | 80.8 | 77.9 | 28.7% | 86.8% | – | 58.2 | 88.7 | 85.5 |
| c1ncc2[nH]cnc2n1 | 104 | 99.5 | 85.7 | 104 | 105% | 89.4% | 89.2 | 86.7 | 95.2 | 101 |
| O=C1C[C@H](c2ccccc2)[C@H](c2ccccc2)C1 | 102 | 97.6 | 99.7 | 98.5 | 112% | 70.9% | 79 | – | 101 | 113 |
| COc1ccc(C(O)c2ccccc2)cc1 (stereo not drawn) | 97.6 | 94 | 93.7 | 90.6 | 98.7% | 93.4% | 94.8 | – | 100 | 106 |
| CCCCNC(=O)C(=O)NCCCC | 105 | 106 | 104 | 108 | 115% | 104% | 112 | 111 | 101 | 117 |
| Nc1ccc(N=Nc2ccc(S(=O)(=O)O)cc2)c2ccccc12 | 86.2 | 87 | 91.8 | 63.7 | 94.8% | 76.9% | 95.7 | – | 106 | 90.7 |
| CCOC(=O)c1ccc(Nc2sc(C(=O)c3cccc([N+](=O)[O-])c3)c(N)c2C#N)cc1 | 34.2 | 41 | 55 | 27.3 | 4.75% (active) | 43% | – | 48.3 | 24.7 | – |
| NNc1ccccc1C(=O)O | 111 | 96 | 128 | 104 | 110% | 98.1% | – | 109 | 113 | 107 |
| O=c1[nH]c(O)c(/C=C2/C=Nc3ccccc32)[nH]1 | 101 | 92.1 | 107 | 99.4 | 99.3% | 84.5% | – | 91.3 | 107 | 101 |
| C=CCNc1nnc(C)s1 | 98.1 | 99.8 | 96.7 | 98.8 | 115% | 83% | – | 116 | 94.9 | 122 |
| O=c1cc2oc3cc(O)c(O)cc3c(-c3ccccc3O)c-2cc1O | 82.4 | 87 | 57.5 | 63 | 96% | 7.48% (active) | – | 108 | 57.2 | 126 |
| CC(CN1CCCCC1)NC(=O)c1scnc1-c1ccccc1 (stereo not drawn) | 101 | 108 | 95.6 | 100 | 111% | 91.9% | – | 96.8 | 102 | 104 |
